Source: PubChem BioAssay AID686978 (National Center for Advancing Translational Sciences (NCATS), 2013)
Screen size: about 420,000 compounds; about 64,000 (15%) were called active. About 27% were inconclusive and are not listed. Calls come from the whole dose curve; as a rule, active = well fitted inhibition curve with a large enough effect; inconclusive = small, poorly fitted or top-dose-only effect; inactive = flat fitted curve, though single readings scatter. Not all results are given here.
% is set by controls: 0 for no effect and ±100 for the full control effect; potency is the fitted concentration of half-maximal effect.

Assay: qHTS for Inhibitors of human tyrosyl-DNA phosphodiesterase 1 (TDP1): qHTS in cells in absence of CPT; note: nearly all actives have a fitted effect of over 55% in size
Conditions: DT40 Tdp1-/- hTDP1 cells, no CPT, ATP luminescence, 48 h; activity change, negative = growth inhibition: at 46.2 µM (top of the series)
In short: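 Cells were dispensed at 400 per well, compounds added by pin tool, plates incubated ≥48 hr at 37 °C, then CellTiter-Glo added for 30 min at room temperature before luminescence reading. Line: DT40 Tdp1-/- complemented with hTDP1; camptothecin omitted.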
For `COCCNc1ncnc2ccc(-c3ccccc3CN(C)C)cc12`, the “activity change, negative = growth inhibition” value was -13.2% (inactive).
For `CCOCCCNC(=S)N1CCC(NC(=O)C2CCCCC2)CC1`, the “activity change, negative = growth inhibition” value was 23.4% (inactive).
For `O=C1/C(=C/c2ccc3c(c2)OCO3)Oc2cc(OCC(=O)N3CC(O)C[C@H]3C(=O)O)ccc21` (some centres undefined), the “activity change, negative = growth inhibition” value was -0.893% (inactive).
In the case of `Cn1c(=O)cc(SCC(=O)N2CCN(C(=O)c3ccco3)CC2)c2ccccc21`, the “activity change, negative = growth inhibition” value was -1.28% (inactive).
With `CCc1cccc(C)c1NC(=O)CSc1nnc(-c2ccco2)n1N` the “activity change, negative = growth inhibition” value was -2.14% (inactive).
For `Cc1ccc(Cl)cc1NC(=O)Cc1ccc(-n2c(C)nc3cccnc32)cc1`, the Potency was 23.1 µM (active).
With `CC1CCCN(CC(O)COCc2ccccc2)C1` (centres undefined) the “activity change, negative = growth inhibition” value was 0.169% (inactive).
In the case of `O=C(COC(=O)Cc1ccc(Br)cc1)Nc1c(F)c(F)c(F)c(F)c1F`, the “activity change, negative = growth inhibition” value was 14.3% (inactive).
In the case of `CC1(C(=O)NS(=O)(=O)c2ccccc2)CCN1C(=O)Cc1ccc(-c2ccccc2)cc1` (centres undefined), the “activity change, negative = growth inhibition” value was -0.605% (inactive).
For `O=C(CC1N=C2c3ccccc3N=C(SCc3ccccc3Cl)N2C1=O)NCc1ccco1` (centres undefined), the “activity change, negative = growth inhibition” value was -26.3% (inactive).
For `O=C(CCS(=O)(=O)c1cccc2nonc12)NCCc1ccccc1Cl`, the “activity change, negative = growth inhibition” value was -17.1% (inactive).
In the case of `O=C(COc1ccc(S(=O)(=O)Nc2cccc(C(F)(F)F)c2)cc1)N1CCOCC1`, the “activity change, negative = growth inhibition” value was -13.8% (inactive).
For `COc1ccc(-n2c(=O)c(-c3cn(C)c4ccccc34)nc3cnc(OC)nc32)cc1`, the “activity change, negative = growth inhibition” value was -3.92% (inactive).
For `Nc1cccc(-c2cncc(N3CCN(Cc4ccccn4)CC3)n2)c1`, the “activity change, negative = growth inhibition” value was -26.4% (inactive).
With `CN1CCN(c2ccccc2NC(=O)COc2ccc(C3CCCCC3)cc2)CC1` the Potency was 16.4 µM (active).
With `COc1ccc(Cl)cc1NC(=O)CN1CCN(C(=O)N2CCOCC2)CC1` the “activity change, negative = growth inhibition” value was -16.6% (inactive).
For `CN(Cc1ccccc1)C(=O)[C@@H]1CCCN1C(=O)[C@@H]1CCCN1C(=O)c1c(F)cccc1F`, the “activity change, negative = growth inhibition” value was -18.5% (inactive).
With `Cc1ccc(-c2ccc(CCC(=O)O)n2-c2ccc(C(N)=O)cc2)cc1` the “activity change, negative = growth inhibition” value was -15.2% (inactive).
In the case of `CN(C)CCN(C(=O)C1CCCCC1)c1nc2cc3c(cc2s1)OCO3`, the “activity change, negative = growth inhibition” value was -3.74% (inactive).
With `CC1CC(C)CN(S(=O)(=O)c2cccc(C(=O)N3C(=O)c4cccc(N)c4C3=O)c2)C1` (centres undefined) the “activity change, negative = growth inhibition” value was 5.73% (inactive).
For `COCCn1c(SCC(=O)Nc2cc(OC)ccc2OC)nc2c(c1=O)SC(C)C2` (centres undefined), the Potency was 13 µM (active).
For `Cc1ccc(C(=O)Nc2ccc(C(=O)O)cc2)cc1S(=O)(=O)Nc1ccccc1`, the “activity change, negative = growth inhibition” value was 0.751% (inactive).
With `CCOC(=O)c1cc(NC(=O)c2cccnc2)cc(C(=O)OCC)c1` the “activity change, negative = growth inhibition” value was -5.59% (inactive).
With `COc1ccc(C2=NO[C@@H]3C(=O)N(Cc4ccccc4)C(=O)[C@H]23)cc1OC` the “activity change, negative = growth inhibition” value was 0.579% (inactive).
With `CCOc1ccccc1C(=O)NCC(c1ccc(N(C)C)cc1)N1CCCC1` (centres undefined) the “activity change, negative = growth inhibition” value was -76.7% (inactive).
In the case of `Cc1ccc2nc(C)cc(N/N=C/c3ccc(F)cc3)c2c1`, the “activity change, negative = growth inhibition” value was -17.5% (inactive).
For `c1ccc(C2c3[nH]c4ccccc4c3CCN2Cc2cccn2-c2cccnc2)nc1` (centres undefined), the Potency was 5.8 µM (active).
In the case of `CCc1ccc(NC(=O)c2sc3nc4c(cc3c2N)CN(CC)CC4)cc1`, the Potency was 18.4 µM (active).
With `COC(C(=O)Nc1ccc(S(=O)(=O)Nc2ccc(C)c(C)c2)cc1)c1ccccc1` (centres undefined) the Potency was 14.6 µM (active).
For `C=CCn1c(CCNC(=O)c2cccs2)n[nH]c1=S`, the “activity change, negative = growth inhibition” value was -7.36% (inactive).
In the case of `Cn1c(=O)[nH]c(=O)c2c1nc(Br)n2CCCCSc1nc2ccccc2o1`, the Potency was 18.4 µM (active).
For `Cc1cccc(NS(=O)(=O)c2ccc(C)c(C(N)=O)c2)c1`, the Potency was 9.2 µM (active).
For `Cc1ccc(N)cc1-n1c(C)ccc1C`, the “activity change, negative = growth inhibition” value was -17.2% (inactive).
With `O=C(CC1Sc2ccccc2NC1=O)NNc1ccc(Cl)c(Cl)c1` (centres undefined) the Potency was 11.6 µM (active).
With `O=CN1CCN(C(=O)c2ccc(Br)o2)CC1` the “activity change, negative = growth inhibition” value was 7.18% (inactive).
In the case of `COc1ccc(NC(=O)CCCN2C(=O)C(c3ccccc3)Oc3cccnc32)cc1` (centres undefined), the “activity change, negative = growth inhibition” value was 4.59% (inactive).
For `CCOc1ccc(CNC(=O)C2CCC(=O)N2C2CCCC2)cc1OC` (centres undefined), the “activity change, negative = growth inhibition” value was -16.4% (inactive).
With `Cc1nc(Cl)cc(N/N=C/c2ccccc2)n1` the “activity change, negative = growth inhibition” value was -0.294% (inactive).
With `CC1O[C@@H](Oc2c(-c3ccc(O)c(O)c3)oc3cc(O)cc(O)c3c2=O)C(O)C(O)C1O` (some centres undefined) the “activity change, negative = growth inhibition” value was -21.7% (inactive).
With `CCOc1ccc(NC(=O)C/C(C)=N/NC(=O)Cc2cccs2)cc1` the “activity change, negative = growth inhibition” value was -1.31% (inactive).
For `Cc1ccccc1OCCOc1ccc([N+](=O)[O-])cc1/C=N/n1cnnc1`, the Potency was 1.46 µM (active).
With `COc1cccc(/C=C2\C=C(c3ccc(C)cc3)OC2=O)c1OC(C)=O` the “activity change, negative = growth inhibition” value was -5.6% (inactive).
In the case of `C=CCOc1ccc(/C=C/C(=O)OC(C)C(=O)Nc2ccc(NC(C)=O)cc2)cc1` (centres undefined), the “activity change, negative = growth inhibition” value was 3.52% (inactive).
For `COc1ccc(C23NCCN2C(=O)c2ccccc23)cc1` (centres undefined), the “activity change, negative = growth inhibition” value was 11% (inactive).
With `O=C1c2ccccc2C(Nc2ccc3c(c2)OCCO3)N1Cc1ccco1` (centres undefined) the Potency was 14.6 µM (active).
With `O=C(CCn1nnc2ccccc2c1=O)N[C@@H](Cc1c[nH]c2ccccc12)C(=O)O` the “activity change, negative = growth inhibition” value was 2.6% (inactive).
For `C/C(CC(C)C)=N\Oc1nc(C)cc(C)n1`, the “activity change, negative = growth inhibition” value was -3.44% (inactive).
In the case of `CC(=O)c1cc(C#N)c(N2CCCCC2)nc1C`, the “activity change, negative = growth inhibition” value was -19.2% (inactive).
With `Cc1ccc(C)c(OCC(=O)Nc2sc3c(c2C#N)CCCC3)c1C` the Potency was 9.2 µM (active).
For `O=C(c1cc(-c2ccc(Cl)s2)nc2ccccc12)N1CCOCC1`, the “activity change, negative = growth inhibition” value was -23.9% (inactive).
For `CC(=O)NCC(O)c1ccc([N+](=O)[O-])cc1` (centres undefined), the “activity change, negative = growth inhibition” value was 0.615% (inactive).
For `Cc1cccc(C(=O)NCC(=O)OCC(=O)N(C)CC(=O)Nc2ccccc2Cl)c1`, the “activity change, negative = growth inhibition” value was -9.68% (inactive).
In the case of `COCCn1c(N)c(NCc2ccccc2)c(=O)[nH]c1=O`, the “activity change, negative = growth inhibition” value was -23.5% (inactive).
In the case of `CN(Cc1ccc(F)cc1)C(=O)COc1ccc2ccccc2c1`, the “activity change, negative = growth inhibition” value was -15.6% (inactive).
